This passage reports growth results from PubChem BioAssay (NCI).

Several values for one entry are separate records, joined by “and”; a condition that tells them apart may be missing. Equal entries are not always repeated. The panel holds about 83,000 compounds, 20% with a hit somewhere; the sample as a whole holds those more often.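 Assay: single dose, 48 h. Readout: percent growth (0 = no net growth; negative = cell death). Active: <10.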 Activity calls are given as the source filed them.

One test concerns A549/ATCC NSCLC. The test can be described thus: NCI-60 one-dose screen, 48 h (100 = growth as untreated, 0 = no growth, -100 = all killed). To be noted: 10 µM unless noted.
Turning to `O=C(/C=C/c1ccc(Cl)s1)c1ccc(Cl)s1`, the growth is 96.8% (inactive).
With `O=C(Nc1ccc(Cl)c(Cl)c1)Nc1ccc(Cl)c(Cl)c1`, the growth is -63% (active) and 17.6% (inactive).
On to `Cc1ccc(-c2nc3nc(-c4ccc(Br)cc4)nc(N4CCCNCC4)c3o2)cc1`, for which the growth is -74.7% (active).
On to `Cc1ccc2c(c1)C(C)Cc1c(ncnc1-n1cnc3cc(C)ccc31)N2C` (configuration not stated), for which the growth is 8.39% (active).
Regarding `Clc1ccc(/C=N\N2CCCCCC2)cc1`, the growth is 94.2% (inactive) and 104% (inactive).
Take `COc1cc(NC2CCCCC2O)c2nc(-c3ccc(Cl)cc3)ccc2c1` (configuration not stated): the growth is 69% (inactive) and 73.5% (inactive).
On to `Cc1cc(N2CCN(CC(=O)Nc3ccc4c(ccn4Cc4ccccc4)c3)CC2)nc(N2CCCCCC2)n1`, for which the growth is 46.3% (inactive).
As for `Nc1nc(CSc2n[nH]c(N)n2)nc(Nc2ccccc2)n1`, the growth is 102% (inactive).

The subject of a further test is 786-0 renal. The description is as above. To be noted: 10 µM unless noted.
Consider `CN(C)CCN1C(=O)c2c(c3c4ccccc4n4c3c3c2c2ccccc2n3C2CC(O)C(O)C4(C)O2)C1=O` (configuration not stated), for which the growth was 29.3% (inactive).
On to `O/N=C(/c1ccccc1)c1ccc2c3c(cccc13)CC2`, for which the growth was 88.4% (inactive) and 92.1% (inactive).
Turning to `CCNC(=O)Oc1ccc(/C(=C(/C)Cc2ccc(OC)cc2)c2ccc(OCCN(CC)CC)cc2)cc1`, the growth was 53.8% (inactive).
Regarding `Cc1nnc(NS(=O)(=O)c2ccc(N=Nc3ccc(N)nc3N)cc2)s1`, the growth is 102% (inactive) and 99.8% (inactive).
`Cn1cc(C2=C(c3cccc4ccccc34)C(=O)NC2=O)c2cc(Br)ccc21`: the growth was 84.7% (inactive).
Turning to `Cc1ccc2nc3ccccc3c(NCc3ccc(Cl)cc3)c2c1`, the growth was 34.7% (inactive).
On to `Brc1ccc(/C=C(/C2=NCCN2)n2ccc3ccccc32)cc1`, for which the growth was 81.6% (inactive).
As to `Cn1cc2c(=O)nc3c(-c4nc5ccccc5[nH]4)n[nH]n3c2n1`, the growth is 80.7% (inactive).
Take `Cc1ccc2[nH]c(=S)[nH]c(=O)c2c1`: the growth was 94.9% (inactive).
The same measure, in the same setting: the figure for `N#CC1=C(N)Oc2c(sc3c(Br)cccc23)C1c1ccccn1` (configuration not stated) is 27.2% (inactive); for `Cc1nc2sc(C(=O)Nc3cccc4ncccc34)c(N)c2cc1C(C)O` (configuration not stated) it is 86.2% (inactive).
For the compound `COc1ccc2c(O)c(/C=C3\N=Nc4nc(C)ccc43)oc2c1CC1CCNCC1`, the growth is 54.1% (inactive).
`Clc1ccc(Nc2nc(Nc3ccc(Cl)cc3)nc(Nc3ccc(-c4cc(-c5cccc(Cl)c5)on4)cc3)n2)cc1`: the growth was 94.6% (inactive).
As to `O=C(/C=C/c1ccc(Cl)s1)c1ccc(Cl)s1`, the growth is 79.7% (inactive) and 94.8% (inactive).
The same measure, in the same setting: the figure for `O=C1/C(=C/c2ccc(-c3cccc(C(F)(F)F)c3)o2)SC(=S)N1CCc1ccc(O)cc1` is 17.9% (inactive); for `O=C(CCN1CCOCC1)Nc1cccc(-n2cc(-c3ccncc3)c(-c3ccc(Cl)c(O)c3)n2)c1` it is 11.7% (inactive).
Consider `O=C(Nc1ccc(Cl)c(Cl)c1)Nc1ccc(Cl)c(Cl)c1`, for which the growth is -63.1% (active) and 20.4% (inactive).
Take `CCn1cc(C(=O)NN=C2CCCC2)c(=O)c2ccc(C)nc21`: the growth is 93.1% (inactive).
On to `CCOc1ccccc1NC(=O)c1cc2ccccc2cc1O`, for which the growth is 70.7% (inactive).
Take `O=C(c1ccc(Nc2nccc(NCCCNc3ccnc4cc(Cl)ccc34)n2)cc1)N1CCCCC1`: the growth was 32.9% (inactive).
As for `Cc1ccc(-c2nc3nc(-c4ccc(Br)cc4)nc(N4CCCNCC4)c3o2)cc1`, the growth was -90.6% (active).
For the compound `S=c1nc(CS)[nH]c2ccccc12`, the growth is 103% (inactive).
Take `Cc1ccc2c(c1)C(C)Cc1c(ncnc1-n1cnc3cc(C)ccc31)N2C` (configuration not stated): the growth was 10.7% (inactive).
Still for that read-out and setting: the figure for `Clc1ccc(/C=N\N2CCCCCC2)cc1` is 101% (inactive) and 97.5% (inactive); for `CC(=O)OC[C@]12CCC(C)(C)C=C1[C@H]1CC[C@@H]3[C@@]4(C)CCCNC(C)(C)[C@@H]4CC[C@@]3(C)[C@]1(C)CC2` it is 82.2% (inactive); for `Cc1[nH]c(C(=O)Nc2nc3ccc(NC(=O)CCN)cc3s2)c(Cl)c1Cl` it is 92.1% (inactive).
With `COc1ccc(C(=O)c2ccc(OC)c(OC)c2OC)cc1`, the growth is 74% (inactive) and 46.1% (inactive).
Turning to `COc1cc(NC2CCCCC2O)c2nc(-c3ccc(Cl)cc3)ccc2c1` (configuration not stated), the growth was 42.4% (inactive) and 77.6% (inactive).
As to `CN1CCCc2cc(/C=C3\SC(=S)N(C(Cc4ccc(O)cc4)C(=O)O)C3=O)ccc21` (configuration not stated), the growth was 99.8% (inactive).
For the compound `Cc1cc(N2CCN(CC(=O)Nc3ccc4c(ccn4Cc4ccccc4)c3)CC2)nc(N2CCCCCC2)n1`, the growth is 79.4% (inactive).
`CCCCC1COc2cccc3c2N1C=C/C3=C\C(=O)N(C)c1cccc(Cl)c1` (configuration not stated): the growth is 99.8% (inactive).
Consider `O=C(NNc1ccccc1)C1CCCN1` (configuration not stated), for which the growth was 89.2% (inactive).
On to `O=C1C=C(Nc2ccccc2)c2ncccc2C1=O`, for which the growth was -91.9% (active).
With `Nc1nc(CSc2n[nH]c(N)n2)nc(Nc2ccccc2)n1`, the growth is 96% (inactive).
For `O=C1/C(=C/c2ccccc2[N+](=O)[O-])Cc2ccccc21`, the growth was 45% (inactive) and 26.5% (inactive).
For `COc1ccc(/C=C2/C(=O)N=C3N2NC(c2ccccc2)=CN3c2ccccc2)cc1`, the growth was 98.6% (inactive).
As for `CCN(CC)CCCN1C(=O)c2c(c(C)c3c(oc4cc(OC)ccc43)c2C)C1=O`, the growth is -79% (active).
`CC[C@]12CN3CCc4c([nH]c5ccccc45)[C@@](C(=O)OC)(c4cc5c(cc4OC)N(C)[C@H]4[C@@](O)(C(=O)OC)[C@H](OC(C)=O)[C@]6(CC)C=CCN7CC[C@]54[C@@H]76)CC(C3)[C@H]1O2` (some centres not stated): the growth was 19.6% (inactive).
Take `O=C(/C=C\c1ccc(Cl)c(Cl)c1)c1ccccc1`: the growth was 84.9% (inactive) and 104% (inactive).
